Results published in ChEMBL document CHEMBL1157539, “Thousands of chemical starting points for antimalarial lead identification” (Nature, 2010).

Tests used:
Format in all cases: functional
[1] = tested on: Plasmodium falciparum; assay: GSK_TCMDC: Inhibition of Plasmodium falciparum 3D7 in whole red blood cells, using parasite LDH activity as an index of growth. Test compounds present at 2uM
[2] = tested on: Plasmodium falciparum; assay: GSK_TCMDC: Inhibition of Plasmodium falciparum Dd2 in whole red blood cells, using parasite LDH activity as an index of growth. Test compounds present at 2uM
[3] = tested on: HepG2; assay: GSK_TCMDC: Percent inhibition of human HepG2 cell line. Test compounds present at 10uM.

Row | Compound | Inhibition [1] [%] | Inhibition [2] [%] | Inhibition [3] [%]
1 | Br.CC(Cc1ccc(SC(C)(C)C)cc1)NCC(O)c1cccc(Cl)c1 (stereo not drawn) | 99 | 99 | 14
2 | O=S(=O)(NC1CCC(CN2CCC(c3c[nH]c4ccccc34)CC2)CC1)c1ccc(Cl)c(Cl)c1 (stereo not drawn) | 97 | 32 | 36
3 | Oc1ccc2[nH]cc(C3=CCN(Cc4ccccc4)CC3)c2c1 | 94 | 67 | 1
4 | CC(C)CNCc1ccc(-c2ccc(CN(C(=O)Nc3ccccc3)C3CCN(Cc4ccccc4)CC3)cc2)cc1.O=C(O)C(F)(F)F | 100 | 61 | 27
5 | COCCNCc1cccc(-c2ccc(CN(C(=O)Nc3ccccc3)C3CCN(Cc4ccccc4)CC3)cc2)c1.O=C(O)C(F)(F)F | 100 | 45 | 25
6 | CCCCCc1cc(O)c2c(c1)OC(C)(C)c1ccncc1-2.Cl | 99 | 57 | 0
